Laboratory results published in PubChem BioAssay AID1347426 (Functional Genomics Laboratory (NCATS/FGL), 2020).
About 1,400 (4.5%) of roughly 31,000 sequences were called active. Shown is part of a subset that was picked to be rich in actives. Unmarked numbers belong to inactive results.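 How the source made its calls: active means median seed-adjusted z-score above 1 or below -1; inactive means the rest.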

Experiment: Novel Modifiers of Survival Motor Neuron (SMN) Protein: Gene Identification via Genome-wide siRNA Screen
Details: HEK293T SMN2-luciferase reporter, siRNA knockdown, 72 h; actives lie on both sides
Text: Spinal muscular atrophy (SMA) is the most common neuromuscular autosomal recessive disorder and one of the leading genetic causes of infant death. SMA results from mutations inducing loss of function or deletion in the survival of motor neuron-1 gene (SMN1), leading to deficiency of the survival motor neuron (SMN) protein. Although a second nearly identical gene, SMN2, is retained in humans, its expression primarily produces an aberrantly spliced isoform that is largely unstable and quickly degraded. We performed a genome-wide RNAi screen using a cell-based reporter assay to identify genes and pathways that modulate SMN protein stability. The screen identified over 200 genes that led to the greatest increase or decrease in luciferase expression.
Using HEK293T cells stably expressing a luciferase reporter that combines the promoter and splicing based cassettes in tandem with the major portion of the native SMN2 cDNA with luciferase, we performed a genome-wide RNAi screen to identify modulators of SMN protein levels. Luciferase is expressed when full-length SMN protein is generated with luminescence signal proportional to SMN protein levels. Our luciferase-based reporter assay was used to screen Ambion Silencer Select Human Druggable Genome siRNA library (10418 genes, 3 unique siRNAs per gene) using lipid-based reverse transfection.
Briefly, 1 pmol of each siRNA was spotted to a well of a 384-well plate (Corning, Corning, NY) and 20 microL of serum-free DMEM containing […] of Lipofectamine RNAiMax (Life Technologies, Carlsbad, CA) was then added to each well. Transfected cells were maintained at 37 degrees C in 5% CO2 for 72 hours, 20 microL of ONE-Glo Reagent (Promega) was added to wells for luciferase quantification. Raw luminescence reads were normalized to Ambion(R) Silencer(R) Negative Control #2 siRNA, then log10 transformed. A robust statistical measure of median absolute deviation (MAD) to standardize siRNA activities from each screen. Common Seed Analysis was used to help prioritize clean hits as opposed to those appearing to arise from seed based off-target effects. Candidate modulators were defined as the genes having a MAD score greater than 1.0 or less than -1.0.

With ACCCAACUCUUACUCUUAATT against RNF7 the median seed-adjusted z-score was -1.18 (active).
In the case of CGCCCAACCUUACUACCUUTT against TXNDC14, the median seed-adjusted z-score is reported as -2.39 (active).
With AGAGAAUCUCGAGGAUAUATT against ZNF74 the median seed-adjusted z-score was 1.17 (active).
For GCAAUGCCCUUUUCACCGATT against SERPINA5, the median seed-adjusted z-score was -1.01 (active).
For GGGACCGAGAGAUCAGAUATT against PPAP2C, the median seed-adjusted z-score was -1.12 (active).
For GAAUAACCGUUGGUUUAAUTT against U2AF1, the median seed-adjusted z-score was 2.08 (active).
In the case of CGGUGAACGGGUUGGAGAATT against PAX9, the median seed-adjusted z-score is reported as -1.16 (active).
With CAACGACAGAACUAACAGATT against SENP6 the median seed-adjusted z-score was -1.03 (active).
With CCAGUGCUGUCAGUACGAUTT against LY6G5B the median seed-adjusted z-score was -1.29 (active).
In the case of UCAACCUCAUGGACUUUAATT against SLC5A5, the median seed-adjusted z-score is reported as 1.01 (active).
In the case of CAAUGAGUAUGUGACGGAATT against UNC13A, the median seed-adjusted z-score is reported as -2.1 (active).
In the case of CGGAUUCCAGGAAUGCUAATT against EIF5B, the median seed-adjusted z-score is reported as 1.68 (active).

In order of rising median seed-adjusted z-score:
1. GCAGAAAAGAACAACUUGUTT against RAB11B  -0.857
2. GCAAUAGGAUGGAUGAUCATT against GPSM2  -0.755
3. CCCUCAAGGUACAAACAUUTT against POLD1  -0.715
4. CAGUCUUCAUUGCUACUAATT against NFE2L2  -0.596
5. GGAUCUGACAGACAAUGAUTT against ABCC3  -0.549
6. CCCAAGACGUUCACCGUGATT against NF2  -0.543
7. GAAGCAAUCUGGGAAGAGATT against MOCS3  -0.496
8. CCACCAAAGUUCACCCUGATT against LMNA  -0.409
9. CCUUAUCGCUAGAUGUCAATT against GRM3  -0.401
10. GAGCUAUAAUCAGACCUGUTT against ART5  -0.354
11. GAGUCUAUCUUGAUAAUCUTT against PPWD1  -0.341
12. CCAUGACAACUUUCACUGATT against AGFG2  -0.289
13. GGAUCCCGCUGCACAAGUUTT against CTSD  -0.282
14. GGUUUGCCCUUAUCUUGUATT against RDH10  -0.28
15. ACAAGUUCUUGGAGCCUUATT against ATP1B2  -0.185
16. CCCAAUCCCUAUUUGAGAATT against ADRA1D  -0.18
17. CCUUUACUUUCUAUAGAAATT against ZNF573  -0.169
18. GAUGGAAACAUUGAAUAUATT against GTPBP2  -0.166
19. GCUUUGACCUUCUUAGCAATT against SMARCAL1  -0.145
20. GGCUAACAAUUUGUCCAGUTT against SEC22B  -0.106
21. GGCUUAUGGGUGUUCGGAUTT against POLK  -0.102
22. CUUCCAAUGUUAAUGGACATT against VHLL  -0.0852
23. CAACAUCUAUGAUUGGAAUTT against RFXANK  -0.0665
24. GGAACGAGGUGUCAGCUCUTT against RFXANK  -0.0665
25. CGACGACGUGCAAGACCAATT against ZNF787  -0.0628
26. CGUGGAUUCUUACGGAAGATT against CIT  -0.0585
27. CGCUCACUGUUCUUCGGCUTT against RAD9A  -0.0564
28. GGGCUGUGAUCUUGUCGAATT against AGMAT  -0.0269
29. CAACGAUAUUUGGAUAUCUTT against DPP8  -0.0209
30. GCUUUAGAAUACAUACCAATT against IFIT2  -0.0205
31. CGUCUUCCUUGUGCGCCUATT against COL20A1  -0.0033
32. CCGGGUUAAUUACCACCUUTT against MTHFR  0
33. AAUUGAGGAAUACAAAAGATT against PAX3  0.0223
34. GAGAAGUCGAGGCUCUUUATT against WNT6  0.027
35. GGGCCGAACUGAAAUACGATT against FGD2  0.0293
36. GCAGUUAUUGGUACUAAUATT against MOAP1  0.0405
37. CUCUAUGAAUAUUGUAUUATT against BUD31  0.0554
38. CAUCAAACCUGGGAACAAATT against ZNF225  0.0761
39. GGCUCAACGUAUAAGCGAATT against PIP5K1B  0.0917
40. GAAGGUGUUUCAUACGAAUTT against SIPA1L1  0.0925
41. CGUCAUCUUUGCGAAGAUUTT against EHD2  0.0989
42. CCCUCAAUCCAGCACAAAATT against LILRA4  0.109
43. GAUCUAUUCUUAAUGCCGATT against TFB1M  0.172
44. GCAGCUCACUUAAGGCCUATT against VPS18  0.181
45. GGAACACUCAUGACUGUAATT against ZNF426  0.2
46. GAGGCUCGGUAAUCAAUGATT against DERL1  0.22
47. CCGUCACUGAAGUCAAUAATT against CACNA1F  0.22
48. GGAUGGGCAUGUUGAGAGATT against NUDT9  0.277
49. GGUCAAUACACCUAAGAAATT against PRDX1  0.288
50. GGAUGGUUGUGAGCCGCUATT against ZNF784  0.291
51. GAAAUUUCUUAGGAACUCATT against ADH1B  0.325
52. CCAAUAUUGUGGAUCCUUUTT against HTR4  0.444
53. GAAGGAGUUUGCACAGAAATT against DHDH  0.522
54. GCUGAGCUCAGUAACCACATT against LCAT  0.526
55. GGAGCUACUGAGAACAUAATT against HOXD4  0.566
56. CAGGAGCAGUUAGACUUAATT against DNALI1  0.699
57. GAUCGUUUCCUAUACAGUATT against ESPL1  0.871
